Experimental data taken from PubChem BioAssay (NCI).
About 83,000 compounds went through this panel and 20% of them were active in at least one assay; those are over-represented in the sample as a whole.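 In brief: 96-well plates, 48 h treatment, single concentration, percent growth endpoint.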 The source made the active and inactive calls. How the source made its calls: active means growth percent below 10; inactive means the rest.

Tested on: RXF 393 renal
Test: NCI-60 one-dose screen, 48 h (100 = growth as untreated, 0 = no growth, -100 = all killed)
Conditions: 10 µM unless noted

| SMILES | growth |
| --- | --- |
| O=C1Nc2ccc(Br)cc2/C1=N\c1nnc(-c2ccc(Cl)cc2)o1 | 87.9% (inactive) |
| C#C[C@]1(O)CC[C@H]2[C@@H]3CC=C4c5sc(Nc6cccc(C)n6)nc5CC[C@]4(C)[C@H]3CC[C@@]21C | -60.4% (active) |
| CS(=O)(=O)c1ccc2c(c1)c1c(n2Cc2ccc(Cl)cc2)CCCC1 | 73.4% (inactive) |
| COc1ccc(-c2nnc(/N=C3/C(=O)Nc4ccc(Br)cc43)o2)cc1 | 112% (inactive) |
| COc1ccc(S(=O)(=O)n2cc(C=O)c3ccccc32)c(OC)c1 | 95.3% (inactive) |
| O=C1c2c(c3c4cccnc4[nH]c3c3ccc4ccccc4c23)C(=O)N1CCN1CCOCC1 | 92.8% (inactive) |
| COc1ccc(NC2=C(Cl)C(=O)C(C)=C(C)C2=O)cc1 | 100% (inactive) |
| COc1ccc(-c2cc(-c3ccc(Cl)cc3)nc3nc(N)nn23)cc1 | 91.8% (inactive) |
| C#C[C@]1(O)CC[C@H]2[C@@H]3CC=C4c5sc(Nc6nc(C)cc(OC)n6)nc5CC[C@]4(C)[C@H]3CC[C@@]21C | -34.9% (active) |
| COc1ccc(/C=C/C(=O)c2nnn(-c3ccc(C(=O)O)cc3)c2C)cc1OC | 112% (inactive) |
| COc1cc(O)c2c(c1)/C=C/C[C@H](O)[C@H](O)C(=O)/C=C\C[C@H](C)OC2=O | -56.9% (active) |
| COc1ccccc1/C=C/C(=O)c1nnn(-c2ccc(C(=O)O)cc2)c1C | 86.6% (inactive) |
| O=S(=O)(Nc1ccc(C2CC2)cc1)c1ccc(-c2cnc(C3CC3)o2)cc1 | 74.6% (inactive) |
| COc1cc(/C=N/Nc2ccnc3cc(Cl)ccc23)cc(OC)c1O | -86.8% (active) |
